From PubChem BioAssay come the findings set out here.

A number with no mark means an inactive call. The source made the active and inactive calls. Cut-off read from the data, not from the text of the source: active = fold change permeability below about 0.7 or above about 1.3; inactive = in between.

The assay can be described thus: modulators of brain endothelial barrier permeability, primary screen, cell-based, FITC-avidin fluorescence, HTS (AID 1963498). Note: test concentration not given here. The note with it: actives lie on both sides.
For the molecule `CCN1C(=O)C=CC1=O`, the fold change permeability was 1. The same measure for `COc1ccc(CC(C)NCC(O)c2ccc(O)c(NC=O)c2)cc1` (stereo not given): 0.9. The figure for `O=C1NC(=O)c2cc(Nc3ccccc3)c(Nc3ccccc3)cc21` is 0.9; for `C[C@](N)(Cc1ccc(O)c(O)c1)C(=O)O` it is 0.8; for `CC(N)(C(=O)O)c1ccc(C(=O)O)cc1` (stereo not given) it is 0.9. The figure for `CN1CCN(CCCN2c3ccccc3Sc3ccc(Cl)cc32)CC1` is 1. Regarding `O=C1OC(=O)C2C3CCC(O3)C12` (stereo not given), the fold change permeability is 0.9. `Nc1ncnc2c1c(-c1ccc(Oc3ccccc3)cc1)cn2C1CCCC1`: the fold change permeability is 1.6 (active). The figure for `COC(=O)C1=C(C)NC(C)=C(C(=O)OCCN(C)Cc2ccccc2)C1c1cccc([N+](=O)[O-])c1` (stereo not given) is 1. The same measure for `O=C(O)c1ccc(-c2ccc(/C=C3\SC(=S)N(Cc4ccccc4)C3=O)o2)cc1`: 2 (active); for `O=C(NCCN1CCOCC1)c1ccc(Cl)cc1`: 0.8; for `NS(=O)(=O)c1cccc2c1c([N+](=O)[O-])cc1nc(O)c(O)nc12`: 0.9. The figure for `CC(CN(C)C)CN1c2ccccc2CCc2ccccc21` (stereo not given) is 1.4 (active); for `NC(N)=NCCC[C@H](N)C(=O)O` it is 1.1. Regarding `CC(C(=O)O)c1ccc(CC2CCCC2=O)cc1` (stereo not given), the fold change permeability is 1.5 (active). The figure for `COc1ccccc1N1CCN(CCN(C(=O)c2ccc(F)cc2)c2ccccn2)CC1` is 0.8. The same measure for `COc1cc(NS(C)(=O)=O)ccc1Nc1c2ccccc2nc2ccccc12`: 1.2; for `O=C1CCC(N2C(=O)c3ccccc3C2=O)C(=O)N1` (stereo not given): 1.6 (active); for `CC(=O)Oc1ccccc1C(=O)O`: 1. As to `O=C(OC1C[C@@H]2CC3C[C@H](C1)N2CC3=O)c1c[nH]c2ccccc12` (stereo not given in full), the fold change permeability was 0.8. The figure for `O=C(COc1ccc(Cl)cc1)NC1CCC(NC(=O)COc2ccc(Cl)cc2)CC1` (stereo not given) is 0.9; for `CCN[C@H]1CN(CCCOC)S(=O)(=O)c2sc(S(N)(=O)=O)cc21` it is 1.5 (active); for `CCN(CC)C(=O)c1ccc(O)c(OC)c1` it is 0.8.

`C=CCN1CCc2c(cc(O)c(O)c2Br)[C@@H](c2ccccc2)C1`: the fold change permeability was 1.

Take `CCCCS(=N)(=O)CCC(N)C(=O)O` (stereo not given): the fold change permeability was 1.1.

For `O=c1cc2c(=O)oc3cc(O)c(O)oc3c2c(O)c1O`, the fold change permeability is 1.9 (active).

Regarding `O=C1NC(=O)C(c2ccccc2[N+](=O)[O-])=C1Nc1ccc(O)c(Cl)c1`, the fold change permeability is 1.4 (active). The same measure for `NC(=O)CC[C@H](N)C(=O)O`: 0.8; for `Nc1nc2[nH]cc(CCc3ccc(C(=O)N[C@@H](CCC(=O)O)C(=O)O)cc3)c2c(=O)[nH]1`: 0.9.

On to `CC(C)C[C@H](C(=O)O)c1cc(-c2ccc(C(F)(F)F)cc2)cc(-c2ccc(C(F)(F)F)cc2)c1`, for which the fold change permeability was 0.9. The same measure for `CN(C)CCC=C1c2ccccc2CCc2ccccc21`: 1.1; for `CCCCCCN(CCCCCC)C(=O)Cc1c(-c2ccc(F)cc2)[nH]c2ccccc12`: 1.4 (active); for `CCCN[C@H]1CCc2nc(N)sc2C1`: 1.1.

`Cn1c(=O)[nH]c2ncn(C)c2c1=O`: the fold change permeability was 1.1.

`Cc1cc(C)nc(SCC(=O)Nc2ncc(Cc3cccc4ccccc34)s2)n1`: the fold change permeability was 1.4 (active). The same measure for `CC(=O)c1ccc(S(=O)(=O)NC(=O)NC2CCCCC2)cc1`: 1.1; for `O=C(O)c1cccc(-c2ccc(-c3cn(C(=O)N4CCCCC4Cc4ccccc4)nn3)cc2)c1` (stereo not given): 1. The figure for `O=C(O)[C@H](CC(=O)N1C[C@H]2CCCC[C@H]2C1)Cc1ccccc1` is 1.2.

With `Cc1nc2n(c(=O)c1CCN1CCC(c3noc4cc(F)ccc34)CC1)CCCC2O` (stereo not given), the fold change permeability is 1.

`O=C(S)S`: the fold change permeability was 1.4 (active).
